Results reported in PubChem BioAssay AID651871 (Sanford-Burnham Center for Chemical Genomics, 2012).
“And” between values parts separate entries of the source, which are not always exact repeats. Identical values can stand only once.

system: HL-1; assay: protection of cardiomyocytes from stress damage, SAR follow-up, cell-based, panel, H9c2 and HL-1, ATP luminescence, set 2 (AID 651871); details: H9c2/HL-1 cardiomyocytes, 2-deoxyglucose stress, with 2-deoxyglucose, run 14, at 79 µM (top of the series);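 note: cells exposed to stressor for 2 h before ATP readout; reference of the scale not given here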

Compound	activity (protection/inhibition)
CCOC(=O)c1cccc(NC(=O)CNC(=O)c2cc(-c3cc(OC)c(OC)c(OC)c3)nc3ccccc23)c1	83.5%
COc1ccc2c(c1OC)C(=O)N1c3ccccc3C(=O)N(Cc3cccc(Cl)c3Cl)C21 (stereo not drawn)	56.3% and -4.31%
COc1ccc2nc(-c3cc(OC)c(OC)c(OC)c3)cc(C(=O)NCC(=O)Nc3ccc(C(C)=O)cc3)c2c1	66%
